Experimental data taken from PubChem BioAssay AID1159580 (chemical genetic matrix, 2015).
Where “and” joins values, the source holds several entries; their conditions need not be identical. Equal entries are not always repeated. Hit rate of the full screen: of about 5,500 compounds, about 2,000 (36%) were called active. Inconclusive results (about 18%) are left out. Rule as the data show it: active = normalized growth mostly below about 0.91 (no sharp cut-off); inconclusive = no clear call, values can overlap the other calls; inactive = mostly above about 0.92. The list shows a part of the results.

Assay: chemical genetic growth profiling, strain panel (AID 1159580);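 also: tested at 20 µM; growth read once vehicle control cultures reached saturation at 30 °C; 1 = growth at the plate median or of vehicle wells; lower values mean less growth of the strain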
Conditions: S. cerevisiae deletion strains, growth OD

Measured: normalized growth

CCC(N)C(O)c1ccc(O)c(O)c1 (configuration not stated)
inactive: locus YAL013W, strain DEP1, stronger effect = lower value 1.02 | locus YAL021C, strain ccr4, stronger effect = lower value 1 | locus YAL026C, strain drs2, stronger effect = lower value 0.987 | locus YAL030W, strain snc1, stronger effect = lower value 0.986 | locus YBL061C, strain skt5, stronger effect = lower value 0.99 | locus YBR009C, strain hhf1, stronger effect = lower value 0.986 | locus YBR021W, strain FUR4, stronger effect = lower value 0.995 | locus YBR023C, strain chs3, stronger effect = lower value 0.994 | locus YBR171W, strain sec66, stronger effect = lower value 0.976 | locus YBR229C, strain ROT2, stronger effect = lower value 1.02 | locus YBR231C, strain swc5, stronger effect = lower value 0.984 | locus YBR279W, strain paf1, stronger effect = lower value 0.991 | locus YCL011C, strain gbp2, stronger effect = lower value 0.996 | locus YCL016C, strain dcc1, stronger effect = lower value 0.998 | locus YCL029C, strain bik1, stronger effect = lower value 0.992 | locus YCL061C, strain MRC1, stronger effect = lower value 0.991 | locus YCL069W, strain vba3, stronger effect = lower value 1 | locus YCR088W, strain abp1, stronger effect = lower value 0.997 | locus YDL005C, strain med2, stronger effect = lower value 0.993 | locus YDL035C, strain GPR1, stronger effect = lower value 1.02 | locus YDL040C, strain nat1, stronger effect = lower value 0.99 | locus YDL074C, strain BRE1, stronger effect = lower value 1 | locus YDL101C, strain DUN1, stronger effect = lower value 1.01 | locus YDL134C, strain PPH21, stronger effect = lower value 1 | locus YDL185W, strain tfp1, stronger effect = lower value 0.968 | locus YDL192W, strain arf1, stronger effect = lower value 0.998 | locus YDR001C, strain nth1, stronger effect = lower value 0.99 | locus YDR069C, strain doa4, stronger effect = lower value 0.981 | locus YDR101C, strain arx1, stronger effect = lower value 0.995 | locus YDR137W, strain rgp1, stronger effect = lower value 1.02 | locus YDR150W, strain NUM1, stronger effect = lower value 1.02 | locus YDR159W, strain sac3, stronger effect = lower value 0.965 | locus YDR162C, strain NBP2, stronger effect = lower value 1.02 | locus YDR195W, strain ref2 0.931 | locus YDR297W, strain sur2, stronger effect = lower value 0.991 | locus YDR318W, strain mcm21, stronger effect = lower value 0.977 | locus YDR334W, strain swr1, stronger effect = lower value 0.994 | locus YDR335W, strain msn5, stronger effect = lower value 0.993 | locus YDR388W, stronger effect = lower value 0.993 | locus YDR392W, strain spt3, stronger effect = lower value 0.934 | locus YDR502C, strain sam2, stronger effect = lower value 0.998 | locus YEL003W, strain gim4, stronger effect = lower value 0.997 | locus YEL037C, strain rad23, stronger effect = lower value 1.02 | locus YEL061C, strain CIN8 (second series), stronger effect = lower value 0.988 | locus YEL061C, strain CIN8, stronger effect = lower value 1.01 | locus YER015W, strain faa2, stronger effect = lower value 0.984 | locus YER016W, strain bim1, stronger effect = lower value 0.989 | locus YER110C, stronger effect = lower value 0.985 | locus YER111C, strain swi4, stronger effect = lower value 0.989 | locus YER155C, strain BEM2 (second series), stronger effect = lower value 0.979 | locus YER155C, strain BEM2, stronger effect = lower value 1.01 | locus YER167W, strain BCK2, stronger effect = lower value 1.03 | locus YFR010W, strain ubp6, stronger effect = lower value 0.983 | locus YGL078C, strain dbp3, stronger effect = lower value 1 | locus YGL086W, strain mad1, stronger effect = lower value 0.988 | locus YGL167C, strain pmr1, stronger effect = lower value 0.985 | locus YGL173C, strain kem1, stronger effect = lower value 0.998 | locus YGL227W, strain vid30, stronger effect = lower value 0.983 | locus YGL240W, strain doc1, stronger effect = lower value 0.96 | locus YGL248W, strain PDE1, stronger effect = lower value 1.01 | locus YGL253W, strain hxk2, stronger effect = lower value 1.01 | locus YGR078C, strain PAC10, stronger effect = lower value 0.991 | locus YGR135W, strain pre9, stronger effect = lower value 0.993 | locus YGR229C, strain SMI1, stronger effect = lower value 1.02 | locus YGR252W, strain gcn5, stronger effect = lower value 1.04 | locus YHR013C, strain ard1, stronger effect = lower value 0.989 | locus YHR027C, strain rpn1, stronger effect = lower value 0.985 | locus YHR030C, strain SLT2, stronger effect = lower value 1.01 | locus YHR079C, strain IRE1 (second series), stronger effect = lower value 0.986 | locus YHR079C, strain IRE1, stronger effect = lower value 1.02 | locus YHR094C, strain hxt1, stronger effect = lower value 0.988 | locus YHR129C, strain ARP1, stronger effect = lower value 1.01 | locus YHR142W, strain chs7, stronger effect = lower value 1.01 | locus YHR200W, strain rpn10, stronger effect = lower value 0.994 | locus YIL066C, strain RNR3, stronger effect = lower value 1.01 | locus YIL073C, strain SPO22, stronger effect = lower value 1.03 | locus YIL125W, strain kgd1, stronger effect = lower value 0.995 | locus YIR030C, strain dcg1, stronger effect = lower value 0.987 | locus YJL092W, strain hpr5, stronger effect = lower value 0.99 | locus YJL095W, strain BCK1 (second series), stronger effect = lower value 0.991 | locus YJL095W, strain BCK1, stronger effect = lower value 1 and 1.01 | locus YJL115W, strain asf1, stronger effect = lower value 0.992 | locus YJL129C, strain trk1, stronger effect = lower value 0.993 | locus YJL134W, strain LCB3, stronger effect = lower value 1.01 | locus YJL154C, strain vps35, stronger effect = lower value 0.993 | locus YJL164C, strain tpk1, stronger effect = lower value 0.994 | locus YJL166W, strain qcr8, stronger effect = lower value 0.988 | locus YJL168C, strain set2, stronger effect = lower value 0.99 | locus YJL187C, strain SWE1 (second series), stronger effect = lower value 0.996 | locus YJL187C, strain SWE1, stronger effect = lower value 0.983 | locus YJR043C, strain POL32, stronger effect = lower value 0.975 | locus YJR066W, strain TOR1, stronger effect = lower value 0.983
